# Test results taken from article PMC7862700, “An all-to-all approach to the identification of sequence-specific readers for epigenetic DNA modifications on cytosine”.
# Experiments:
# Test in all cases: DAPPL (digital affinity profiling via proximity ligation, sequencing); 10 mM Tris-HCl pH 7.5, 50 mM NaCl, 1 mM DTT, 4% glycerol, room temperature, 30 min; GST-TFs on glutathione beads, 16-mer random dsDNA library, 0.1% formaldehyde crosslink after washing; high values mean tight binding
# FEV = molecular target: T1, FEV (Homo sapiens, UniProt Q99581 1-238); conditions: protein: recombinant; tags: N-terminal GST; dsDNA, one strand shown
# T1 sequence: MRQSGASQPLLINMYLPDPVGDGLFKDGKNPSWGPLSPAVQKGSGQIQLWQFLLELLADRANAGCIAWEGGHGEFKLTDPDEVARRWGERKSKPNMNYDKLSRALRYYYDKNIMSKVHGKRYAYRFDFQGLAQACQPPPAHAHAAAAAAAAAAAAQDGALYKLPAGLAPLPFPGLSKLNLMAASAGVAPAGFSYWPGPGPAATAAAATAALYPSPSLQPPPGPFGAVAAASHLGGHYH
# Summary of the method: (§1)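 Yeast served to express human transcription factors as GST fusions, which were then captured on glutathione beads and labelled with DNA barcodes. Pooled with a tag-only sample, they were incubated with 200 nmole of a 16-mer random double-stranded DNA library for 30 min at room temperature in Tris/NaCl/DTT/glycerol buffer, washed, crosslinked with 0.1% formaldehyde, ligated by proximity, amplified by PCR and sequenced. Dividing each hexamer's read frequency for a factor by its frequency for the tag-only sample gives the binding signal.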
# ETV5 = ETV5 (Homo sapiens, UniProt P41161 1-510); conditions: protein: recombinant; tags: N-terminal GST; dsDNA, one strand shown
# ETV5, sequence (P41161 whole entry): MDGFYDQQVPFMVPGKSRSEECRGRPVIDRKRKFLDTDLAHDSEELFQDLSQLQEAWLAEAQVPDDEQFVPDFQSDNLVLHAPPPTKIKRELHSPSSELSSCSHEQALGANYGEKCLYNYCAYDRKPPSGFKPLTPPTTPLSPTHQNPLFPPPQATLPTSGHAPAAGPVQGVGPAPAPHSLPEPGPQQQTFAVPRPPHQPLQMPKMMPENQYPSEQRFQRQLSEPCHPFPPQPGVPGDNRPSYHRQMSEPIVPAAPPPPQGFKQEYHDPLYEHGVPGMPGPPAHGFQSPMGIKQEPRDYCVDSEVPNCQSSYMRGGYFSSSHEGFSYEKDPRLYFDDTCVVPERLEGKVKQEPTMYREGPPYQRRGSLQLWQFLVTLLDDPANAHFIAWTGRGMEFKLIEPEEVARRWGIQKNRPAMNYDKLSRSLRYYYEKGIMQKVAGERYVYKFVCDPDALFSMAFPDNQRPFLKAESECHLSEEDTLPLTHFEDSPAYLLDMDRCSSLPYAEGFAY
# Summary of the method: as §1
# HSF1 = HSF1 (Homo sapiens, UniProt Q00613 1-529); conditions: protein: recombinant; tags: N-terminal GST; chain copies: 3; dsDNA, one strand shown
# HSF1, sequence (Q00613 whole entry): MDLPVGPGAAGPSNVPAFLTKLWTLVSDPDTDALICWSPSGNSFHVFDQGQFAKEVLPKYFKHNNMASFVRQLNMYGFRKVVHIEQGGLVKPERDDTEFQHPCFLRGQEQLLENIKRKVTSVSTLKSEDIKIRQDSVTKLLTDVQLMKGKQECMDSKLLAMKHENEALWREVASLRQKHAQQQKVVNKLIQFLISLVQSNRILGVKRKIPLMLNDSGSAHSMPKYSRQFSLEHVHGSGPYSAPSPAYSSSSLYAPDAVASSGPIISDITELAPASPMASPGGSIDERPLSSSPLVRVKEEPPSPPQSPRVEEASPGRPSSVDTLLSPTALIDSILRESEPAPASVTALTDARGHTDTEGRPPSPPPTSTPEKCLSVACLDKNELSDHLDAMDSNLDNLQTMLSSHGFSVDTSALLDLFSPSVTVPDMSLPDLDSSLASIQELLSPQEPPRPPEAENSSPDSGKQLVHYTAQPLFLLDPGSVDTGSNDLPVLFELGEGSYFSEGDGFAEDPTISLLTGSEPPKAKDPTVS
# Summary of the method: as §1
# SPIC = molecular target: T2, SPIC (Homo sapiens, UniProt Q8N5J4 1-248); conditions: protein: recombinant; tags: N-terminal GST; dsDNA, one strand shown
# T2 sequence: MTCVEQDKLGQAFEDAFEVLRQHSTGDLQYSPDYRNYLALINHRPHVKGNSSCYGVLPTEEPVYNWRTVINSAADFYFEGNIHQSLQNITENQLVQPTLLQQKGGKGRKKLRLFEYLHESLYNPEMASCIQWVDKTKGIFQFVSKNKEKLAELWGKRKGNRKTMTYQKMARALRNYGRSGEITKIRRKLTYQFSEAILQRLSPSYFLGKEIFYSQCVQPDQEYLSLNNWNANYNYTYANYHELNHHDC
# Summary of the method: as §1
# ELF4 = ELF4 (Homo sapiens, UniProt Q99607 1-663); conditions: protein: recombinant; tags: N-terminal GST; dsDNA, one strand shown
# ELF4, sequence (Q99607 whole entry): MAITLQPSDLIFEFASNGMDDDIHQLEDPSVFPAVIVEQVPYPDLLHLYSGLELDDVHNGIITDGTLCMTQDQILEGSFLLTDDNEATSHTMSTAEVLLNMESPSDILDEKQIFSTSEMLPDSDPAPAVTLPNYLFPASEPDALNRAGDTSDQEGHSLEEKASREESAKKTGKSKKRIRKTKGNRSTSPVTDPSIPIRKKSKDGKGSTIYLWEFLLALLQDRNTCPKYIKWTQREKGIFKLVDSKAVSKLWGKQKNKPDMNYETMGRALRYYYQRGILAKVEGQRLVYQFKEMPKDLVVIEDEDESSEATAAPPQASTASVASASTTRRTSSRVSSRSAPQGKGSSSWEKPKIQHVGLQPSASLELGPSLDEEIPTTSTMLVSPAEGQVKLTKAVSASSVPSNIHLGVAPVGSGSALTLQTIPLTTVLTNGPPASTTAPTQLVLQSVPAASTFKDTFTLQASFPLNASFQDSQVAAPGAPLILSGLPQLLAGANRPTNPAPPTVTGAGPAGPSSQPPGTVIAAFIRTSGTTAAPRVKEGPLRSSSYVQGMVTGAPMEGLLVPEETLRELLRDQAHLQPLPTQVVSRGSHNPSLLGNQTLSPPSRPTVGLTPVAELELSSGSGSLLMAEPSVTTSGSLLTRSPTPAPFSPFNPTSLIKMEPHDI
# Summary of the method: as §1
# ELK4 = molecular target: T3, ELK4 (Homo sapiens, UniProt P28324-2 1-405); conditions: protein: recombinant; tags: N-terminal GST; dsDNA, one strand shown
# T3 sequence: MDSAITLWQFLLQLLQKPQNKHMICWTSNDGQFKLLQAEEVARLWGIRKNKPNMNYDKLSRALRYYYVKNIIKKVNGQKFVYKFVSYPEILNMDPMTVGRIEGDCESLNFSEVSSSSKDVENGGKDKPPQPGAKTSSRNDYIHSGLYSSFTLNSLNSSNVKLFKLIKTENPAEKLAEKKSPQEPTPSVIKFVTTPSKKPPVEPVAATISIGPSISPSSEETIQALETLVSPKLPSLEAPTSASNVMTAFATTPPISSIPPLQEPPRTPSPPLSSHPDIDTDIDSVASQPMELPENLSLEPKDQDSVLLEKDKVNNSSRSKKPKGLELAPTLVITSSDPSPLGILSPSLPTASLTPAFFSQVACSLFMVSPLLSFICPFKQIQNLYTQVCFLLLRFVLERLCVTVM
# Summary of the method: as §1
# ETV2 = molecular target: T4, ETV2 (Homo sapiens, UniProt O00321 1-342); conditions: protein: recombinant; tags: N-terminal GST; dsDNA, one strand shown
# T4 sequence: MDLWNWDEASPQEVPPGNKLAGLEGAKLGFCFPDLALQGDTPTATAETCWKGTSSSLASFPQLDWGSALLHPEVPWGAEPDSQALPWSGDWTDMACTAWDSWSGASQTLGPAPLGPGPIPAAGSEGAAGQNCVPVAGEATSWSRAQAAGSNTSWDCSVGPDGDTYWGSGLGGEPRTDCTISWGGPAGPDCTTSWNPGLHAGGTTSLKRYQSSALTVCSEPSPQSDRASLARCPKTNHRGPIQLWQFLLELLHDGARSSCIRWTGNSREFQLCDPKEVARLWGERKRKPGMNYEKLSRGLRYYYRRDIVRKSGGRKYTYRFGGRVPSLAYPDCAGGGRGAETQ
# Summary of the method: as §1
# ELF3 = molecular target: T5, ELF3 (Homo sapiens, UniProt P78545 1-371); conditions: protein: recombinant; tags: N-terminal GST; dsDNA, one strand shown
# T5 sequence: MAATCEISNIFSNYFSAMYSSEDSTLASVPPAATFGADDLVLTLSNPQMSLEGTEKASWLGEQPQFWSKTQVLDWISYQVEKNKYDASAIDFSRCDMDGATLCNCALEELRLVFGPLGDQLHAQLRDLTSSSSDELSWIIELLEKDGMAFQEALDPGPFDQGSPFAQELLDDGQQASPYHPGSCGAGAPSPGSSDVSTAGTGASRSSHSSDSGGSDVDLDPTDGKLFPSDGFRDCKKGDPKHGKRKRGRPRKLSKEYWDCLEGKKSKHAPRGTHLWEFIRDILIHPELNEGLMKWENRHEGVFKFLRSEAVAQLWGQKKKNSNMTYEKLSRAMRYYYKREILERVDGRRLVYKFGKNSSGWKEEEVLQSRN
# Summary of the method: as §1
# CRX = CRX (Homo sapiens, UniProt O43186 1-299); conditions: protein: recombinant; tags: N-terminal GST; dsDNA, one strand shown
# CRX, sequence (O43186 whole entry): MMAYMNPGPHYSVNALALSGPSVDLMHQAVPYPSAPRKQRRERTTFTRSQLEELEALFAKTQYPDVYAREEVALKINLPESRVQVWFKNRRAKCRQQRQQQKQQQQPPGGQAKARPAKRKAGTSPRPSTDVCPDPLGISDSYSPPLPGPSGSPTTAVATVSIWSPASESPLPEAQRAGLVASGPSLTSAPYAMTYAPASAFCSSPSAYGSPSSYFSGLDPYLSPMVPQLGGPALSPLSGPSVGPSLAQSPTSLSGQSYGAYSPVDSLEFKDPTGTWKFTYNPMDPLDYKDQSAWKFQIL
# Summary of the method: as §1
# ETV1 = ETV1 (Homo sapiens, UniProt P50549 1-477); conditions: protein: recombinant; tags: N-terminal GST; dsDNA, one strand shown
# ETV1, sequence (P50549 whole entry): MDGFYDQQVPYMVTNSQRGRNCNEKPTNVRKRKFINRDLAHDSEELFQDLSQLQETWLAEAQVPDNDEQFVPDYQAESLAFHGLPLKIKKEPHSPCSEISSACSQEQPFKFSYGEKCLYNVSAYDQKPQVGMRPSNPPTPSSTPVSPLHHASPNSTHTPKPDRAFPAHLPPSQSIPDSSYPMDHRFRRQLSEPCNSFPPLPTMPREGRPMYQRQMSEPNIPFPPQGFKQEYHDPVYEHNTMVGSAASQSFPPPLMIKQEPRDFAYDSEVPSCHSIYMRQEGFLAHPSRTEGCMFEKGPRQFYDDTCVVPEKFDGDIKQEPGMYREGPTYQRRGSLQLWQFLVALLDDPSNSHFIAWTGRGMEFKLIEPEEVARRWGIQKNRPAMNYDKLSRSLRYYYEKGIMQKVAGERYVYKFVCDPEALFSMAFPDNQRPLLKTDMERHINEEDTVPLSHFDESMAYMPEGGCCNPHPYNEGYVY
# Summary of the method: as §1
# ERF = molecular target: T6, ERF (Homo sapiens, UniProt P50548 1-548); conditions: protein: recombinant; tags: N-terminal GST; dsDNA, one strand shown
# T6 sequence: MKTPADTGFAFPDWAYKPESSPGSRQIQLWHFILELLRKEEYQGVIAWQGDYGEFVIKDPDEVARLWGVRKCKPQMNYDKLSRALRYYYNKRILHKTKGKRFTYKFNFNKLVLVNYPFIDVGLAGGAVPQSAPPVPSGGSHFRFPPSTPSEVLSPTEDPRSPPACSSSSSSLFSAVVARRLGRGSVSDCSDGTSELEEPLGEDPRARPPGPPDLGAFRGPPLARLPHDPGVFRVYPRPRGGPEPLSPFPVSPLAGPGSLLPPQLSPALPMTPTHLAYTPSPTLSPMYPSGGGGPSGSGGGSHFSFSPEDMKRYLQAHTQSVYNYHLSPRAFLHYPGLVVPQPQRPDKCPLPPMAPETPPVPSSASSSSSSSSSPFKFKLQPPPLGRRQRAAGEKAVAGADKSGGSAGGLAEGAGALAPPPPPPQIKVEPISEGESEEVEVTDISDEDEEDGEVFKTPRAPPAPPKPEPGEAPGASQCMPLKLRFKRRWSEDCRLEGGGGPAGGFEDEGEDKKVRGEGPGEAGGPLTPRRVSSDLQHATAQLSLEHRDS
# Summary of the method: as §1
# ETV3L = molecular target: T7, ETV3L (Homo sapiens, UniProt Q6ZN32 1-361); conditions: protein: recombinant; tags: N-terminal GST; dsDNA, one strand shown
# T7 sequence: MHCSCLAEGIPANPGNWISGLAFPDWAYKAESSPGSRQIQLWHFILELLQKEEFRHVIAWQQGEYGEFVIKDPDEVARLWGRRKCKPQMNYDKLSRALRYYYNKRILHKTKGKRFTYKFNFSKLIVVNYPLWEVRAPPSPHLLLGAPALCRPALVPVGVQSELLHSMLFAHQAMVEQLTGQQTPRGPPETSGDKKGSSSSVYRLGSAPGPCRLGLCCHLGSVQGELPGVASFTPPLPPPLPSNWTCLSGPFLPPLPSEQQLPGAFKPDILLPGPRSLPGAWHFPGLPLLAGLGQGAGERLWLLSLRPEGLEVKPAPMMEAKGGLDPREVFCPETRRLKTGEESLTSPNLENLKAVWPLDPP
# Summary of the method: as §1
# ETS2 = molecular target: T8, ETS2 (Homo sapiens, UniProt P15036 1-469); conditions: protein: recombinant; tags: N-terminal GST; dsDNA, one strand shown
# T8 sequence: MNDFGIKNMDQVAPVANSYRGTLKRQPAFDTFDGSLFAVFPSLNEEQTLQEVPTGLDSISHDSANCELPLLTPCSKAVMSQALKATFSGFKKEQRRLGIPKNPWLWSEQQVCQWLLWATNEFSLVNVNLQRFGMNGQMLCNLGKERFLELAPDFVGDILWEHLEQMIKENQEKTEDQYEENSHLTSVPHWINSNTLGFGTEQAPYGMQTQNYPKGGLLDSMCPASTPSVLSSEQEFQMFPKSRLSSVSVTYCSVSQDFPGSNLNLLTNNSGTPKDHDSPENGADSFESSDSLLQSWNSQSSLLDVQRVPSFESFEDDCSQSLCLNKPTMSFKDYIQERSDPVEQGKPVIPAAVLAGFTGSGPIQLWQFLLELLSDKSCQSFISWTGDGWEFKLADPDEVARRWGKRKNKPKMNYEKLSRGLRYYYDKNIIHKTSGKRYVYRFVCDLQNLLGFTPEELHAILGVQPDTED
# Summary of the method: as §1
# SPDEF = molecular target: T9, SPDEF (Homo sapiens, UniProt O95238 1-335); conditions: protein: recombinant; tags: N-terminal GST; dsDNA, one strand shown
# T9 sequence: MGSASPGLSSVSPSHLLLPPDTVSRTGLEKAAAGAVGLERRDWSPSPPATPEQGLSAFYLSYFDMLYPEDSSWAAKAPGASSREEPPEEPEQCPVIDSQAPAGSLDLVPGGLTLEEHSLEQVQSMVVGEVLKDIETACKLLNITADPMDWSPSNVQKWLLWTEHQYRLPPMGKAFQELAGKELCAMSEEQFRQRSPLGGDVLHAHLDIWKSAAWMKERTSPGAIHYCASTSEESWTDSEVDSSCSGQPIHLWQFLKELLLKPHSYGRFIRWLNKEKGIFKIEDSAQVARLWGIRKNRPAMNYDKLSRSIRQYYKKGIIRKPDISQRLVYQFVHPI
# Summary of the method: as §1
# ETV7 = molecular target: T10, ETV7 (Homo sapiens, UniProt Q9Y603 1-341); conditions: protein: recombinant; tags: N-terminal GST; dsDNA, one strand shown
# T10 sequence: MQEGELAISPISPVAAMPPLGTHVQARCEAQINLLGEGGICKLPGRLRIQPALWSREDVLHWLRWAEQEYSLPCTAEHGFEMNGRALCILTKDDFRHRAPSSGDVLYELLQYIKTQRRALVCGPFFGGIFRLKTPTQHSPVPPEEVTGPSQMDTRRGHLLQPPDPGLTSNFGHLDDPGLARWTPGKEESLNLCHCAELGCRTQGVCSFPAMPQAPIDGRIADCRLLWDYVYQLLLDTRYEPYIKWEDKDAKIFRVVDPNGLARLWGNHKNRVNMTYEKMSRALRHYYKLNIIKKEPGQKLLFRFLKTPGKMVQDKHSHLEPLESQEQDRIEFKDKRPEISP
# Summary of the method: as §1
# ELF5 = molecular target: T11, ELF5 (Homo sapiens, UniProt Q9UKW6-2 1-255); conditions: protein: recombinant; tags: N-terminal GST; dsDNA, one strand shown
# T11 sequence: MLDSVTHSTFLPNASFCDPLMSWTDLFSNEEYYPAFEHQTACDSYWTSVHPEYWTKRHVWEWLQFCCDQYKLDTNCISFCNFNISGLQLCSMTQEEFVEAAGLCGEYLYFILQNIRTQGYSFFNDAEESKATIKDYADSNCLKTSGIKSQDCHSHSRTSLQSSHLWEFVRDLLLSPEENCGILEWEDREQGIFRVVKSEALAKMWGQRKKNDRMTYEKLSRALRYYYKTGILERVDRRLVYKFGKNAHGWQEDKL
# Summary of the method: as §1
# ETV3 = molecular target: T12, ETV3 (Homo sapiens, UniProt P41162-2 1-143); conditions: protein: recombinant; tags: N-terminal GST; dsDNA, one strand shown
# T12 sequence: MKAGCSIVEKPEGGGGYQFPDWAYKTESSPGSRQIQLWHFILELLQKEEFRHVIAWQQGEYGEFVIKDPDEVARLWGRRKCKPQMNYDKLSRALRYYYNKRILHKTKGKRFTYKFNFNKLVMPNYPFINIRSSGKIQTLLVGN
# Summary of the method: as §1
# ETV6 = ETV6 (Homo sapiens, UniProt P41212 1-452); conditions: protein: recombinant; tags: N-terminal GST; dsDNA, one strand shown
# ETV6, sequence (P41212 whole entry): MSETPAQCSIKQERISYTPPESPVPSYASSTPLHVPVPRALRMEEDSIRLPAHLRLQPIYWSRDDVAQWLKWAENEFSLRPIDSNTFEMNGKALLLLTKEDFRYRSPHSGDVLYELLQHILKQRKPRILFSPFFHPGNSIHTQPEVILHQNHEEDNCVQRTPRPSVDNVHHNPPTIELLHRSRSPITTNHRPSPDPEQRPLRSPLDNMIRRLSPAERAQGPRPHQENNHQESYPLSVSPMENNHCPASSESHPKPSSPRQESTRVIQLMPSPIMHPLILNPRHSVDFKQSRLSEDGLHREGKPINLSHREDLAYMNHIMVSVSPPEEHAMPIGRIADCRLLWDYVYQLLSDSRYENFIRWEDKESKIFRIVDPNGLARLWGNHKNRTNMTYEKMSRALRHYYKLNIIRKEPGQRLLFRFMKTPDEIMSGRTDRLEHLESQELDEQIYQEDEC
# Summary of the method: as §1
sequence,measurement,setting,value
TCCGCC,binding signal,FEV,"1.88 fold enrichment (6-mer frequency, TF over GST control)"
same,binding signal,ETV5,"1.69 fold enrichment (6-mer frequency, TF over GST control)"
same,binding signal,HSF1,"1.04 fold enrichment (6-mer frequency, TF over GST control)"
same,binding signal,SPIC,"1.69 fold enrichment (6-mer frequency, TF over GST control)"
same,binding signal,ELF4,"1.55 fold enrichment (6-mer frequency, TF over GST control)"
same,binding signal,ELK4,"1.45 fold enrichment (6-mer frequency, TF over GST control)"
same,binding signal,ETV2,"1.48 fold enrichment (6-mer frequency, TF over GST control)"
same,binding signal,ELF3,"1.6 fold enrichment (6-mer frequency, TF over GST control)"
same,binding signal,CRX,"1.05 fold enrichment (6-mer frequency, TF over GST control)"
same,binding signal,ETV1,"1.59 fold enrichment (6-mer frequency, TF over GST control)"
same,binding signal,ERF,"1.48 fold enrichment (6-mer frequency, TF over GST control)"
same,binding signal,ETV3L,"1.59 fold enrichment (6-mer frequency, TF over GST control)"
same,binding signal,ETS2,"1.54 fold enrichment (6-mer frequency, TF over GST control)"
same,binding signal,SPDEF,"1.83 fold enrichment (6-mer frequency, TF over GST control)"
same,binding signal,ETV7,"1.49 fold enrichment (6-mer frequency, TF over GST control)"
same,binding signal,ELF5,"2.2 fold enrichment (6-mer frequency, TF over GST control)"
same,binding signal,ETV3,"1.75 fold enrichment (6-mer frequency, TF over GST control)"
same,binding signal,ETV6,"1.63 fold enrichment (6-mer frequency, TF over GST control)"
